Source: PubChem BioAssay (NCI)
The panel holds about 83,000 compounds, 20% with a hit somewhere; the sample as a whole holds those more often.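 Single-concentration screen, 48 h exposure, 96-well plates. Endpoint: percent growth. Below 10 = active.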 Unmarked numbers belong to inactive results. Calls of active or inactive are those of the source.

Experiments:
Assay in all cases: NCI-60 one-dose screen, 48 h (100 = growth as untreated, 0 = no growth, -100 = all killed)
Details in all cases: 10 µM
HT29 colon = tested on: HT29 colon
SNB-75 CNS = tested on: SNB-75 CNS
SNB-19 CNS = tested on: SNB-19 CNS
U251 CNS = tested on: U251 CNS
PC-3 prostate = tested on: PC-3 prostate
SK-MEL-5 melanoma = tested on: SK-MEL-5 melanoma
UACC-62 melanoma = tested on: UACC-62 melanoma
LOX IMVI melanoma = tested on: LOX IMVI melanoma
SK-MEL-28 melanoma = tested on: SK-MEL-28 melanoma
SK-MEL-2 melanoma = tested on: SK-MEL-2 melanoma
EKVX NSCLC = tested on: EKVX NSCLC
SN12C renal = tested on: SN12C renal
UO-31 renal = tested on: UO-31 renal
TK-10 renal = tested on: TK-10 renal
ACHN renal = tested on: ACHN renal
CAKI-1 renal = tested on: CAKI-1 renal
CCRF-CEM leukemia = tested on: CCRF-CEM leukemia
MOLT-4 leukemia = tested on: MOLT-4 leukemia
SR leukemia = tested on: SR leukemia
A498 renal = tested on: A498 renal

Structure (SMILES)	growth (HT29 colon)	growth (SNB-75 CNS)	growth (SNB-19 CNS) [%]	growth (U251 CNS)	growth (PC-3 prostate)	growth (SK-MEL-5 melanoma)	growth (UACC-62 melanoma)	growth (LOX IMVI melanoma)	growth (SK-MEL-28 melanoma)	growth (SK-MEL-2 melanoma)	growth (EKVX NSCLC)	growth (SN12C renal) [%]	growth (UO-31 renal)	growth (TK-10 renal)	growth (ACHN renal)	growth (CAKI-1 renal)	growth (CCRF-CEM leukemia)	growth (MOLT-4 leukemia)	growth (SR leukemia)	growth (A498 renal)
CCCCCCNC(=O)Oc1ccc(/C(=C(/CC)Cc2ccccc2)c2ccc(OCCN3CCCCC3)cc2)cc1	20.3%	80.2%	85.9	69.3%	73.2%	84.5%	99.5%	96.8%	96.4%	91.3%	85.1%	80.7	60.4%	93.7%	100%	96.9%	66.7%	55.2%	0.769% (active)	–
N#CCCN(NC(=O)OCc1ccccc1)C(=O)OCc1ccccc1	106%	81.4%	108	102%	93.4%	108%	101%	94.3%	119%	106%	91.8%	106	80.7%	120%	102%	88.4%	99%	97.1%	107%	–
CC(=O)n1c(-c2ccc(Cl)c(Cl)c2)cn(-c2ccc(Cl)cc2)c1=O	12.8%	-0.456% (active)	18.4	26.6%	-31.2% (active)	9.15% (active)	18%	18.2%	7.17% (active)	80.9%	30.3%	46.9	3.31% (active)	54.4%	22.8%	–	-26.3% (active)	18.4%	0.989% (active)	4.91% (active)
S=c1[nH]ccn1-c1c(Cl)cccc1Cl	105%	102%	90.9	104%	106%	106%	97.3%	99%	101%	140%	103%	92.6	91%	112%	101%	–	76.7%	106%	104%	116%
Nc1nc(Nc2ccccc2)n[nH]1	105%	90.6%	94.6	100%	116%	106%	90.7%	100%	109%	103%	95.8%	101	82.3%	101%	89.7%	–	97.7%	106%	102%	108%
COC(=O)C1(C)Cc2cc(OC(C)=O)c(OC(C)=O)cc2N1 (stereo not drawn)	79.8%	82%	105	81.5%	64.7%	76.3%	56.6%	66%	100%	85.2%	92.2%	88.8	32.3%	87.9%	27.3%	–	24.1%	56.6%	1.05% (active)	92.8%
Nc1cc2c(cc1Cl)-c1ccc([N+](=O)[O-])cc1/C2=N\O	82.5%	66.6%	93.6	67.7%	52%	82.5%	78%	53.8%	109%	106%	66%	88.2	33.3%	48.7%	63.3%	55.6%	28.7%	37.9%	10.8%	–
Cc1cc(C)c(CCc2cc(C)c(C)cc2C)cc1C	100%	98.3%	105	93.9%	106%	103%	101%	91.7%	108%	109%	102%	107	92.2%	117%	112%	94.1%	93%	90.5%	90.4%	–
COc1cccc(-c2cc(-c3cccc(NS(C)(=O)=O)c3)nc(N)c2C#N)c1O	12.6%	-16.4% (active)	42.3	30.9%	16.6%	11.9%	52.9%	46.6%	76.7%	69%	32.6%	50.7	15.3%	71.3%	43.3%	-11.9% (active)	12.3%	35%	24.6%	–
COc1ccc(Cl)cc1C(=O)Nc1nc2ccc(Cl)cc2s1	109%	74.3%	103	87.3%	84.4%	92.8%	91.5%	81.2%	105%	104%	76.2%	91.7	58.2%	127%	85.9%	84.4%	86.4%	95.6%	87.7%	–
COc1ccc(-c2nc3sccn3c2-c2nc3c([nH]2)C(=O)c2ccccc2C3=O)cc1	96.2%	81.7%	96.4	87.1%	73.7%	89%	82.2%	90.7%	89.6%	101%	83.1%	86	71.3%	111%	86.4%	84.7%	79.9%	76%	76.6%	–
O=C(Nc1nc(-c2ccccc2Cl)cs1)c1cc(-c2ccc(Cl)cc2)nc2ccc(Cl)cc12	6.1% (active)	20.6%	39	12.5%	20.8%	-25.4% (active)	37.5%	15%	53.5%	10.7%	73.9%	30.3	28.4%	98.4%	36.9%	81.7%	28.4%	18.4%	12.9%	–
O=C(CSSCC(=O)c1ccc(Cl)cc1)c1ccc(Cl)cc1	92.6%	62%	52.8	53.7%	61.1%	29.7%	57.8%	40.7%	59.5%	79.5%	91.4%	79.1	86.4%	41.3%	82.1%	96.5%	15.3%	13.9%	18.7%	–
Clc1ccccc1N=Cc1ccc2c(c1)OCO2	96.3%	95%	105	94.9%	107%	107%	103%	98.9%	110%	108%	99.7%	92	80%	107%	111%	93.6%	88.8%	87.9%	89%	–
O=C(N/N=C\c1cc(Cl)ccc1[N+](=O)[O-])c1ccco1	107%	96%	102	97.4%	100%	111%	101%	103%	110%	117%	106%	99.8	104%	128%	105%	89.5%	102%	93.6%	123%	–
Cc1cc(N(CCCNc2ccnc3cc(Cl)ccc23)Cc2ccc3c(c2)OCO3)nc(N2CCCCC2)n1	-49.9% (active)	-26.5% (active)	14.9	-55% (active)	-34.6% (active)	-95.3% (active)	-54.7% (active)	-89% (active)	-81.9% (active)	-67.5% (active)	2.19% (active)	23.4	-61.9% (active)	-35.3% (active)	-37.7% (active)	–	-5.28% (active)	-27.1% (active)	-41.7% (active)	-18.8% (active)
O=C1N=NC2=C1c1c3ccccc3c(O)n1CC2	103%	103%	96.3	105%	86.2%	112%	96.4%	105%	108%	110%	96.1%	105	90%	104%	99.9%	–	97.1%	104%	103%	94.9%
